Assay results published in the supplement of paper PMC6555819.

What was measured:
Assay in all cases: PBM binding z-score (relative to random genomic background probes); higher = stronger binding; sequences stand for … in GC…GCGATTGACAGCGTAGAATGAAGG
[1] = system: FXR:RXRa (NR concentration 270 nM, RXRa partner concentration 90 nM)
Outline: (§1)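 Probes were double-stranded and carried 34-nt variable regions with direct-repeat seeds, single-nucleotide variants, half-site ablations and random human genomic background sequences, printed on custom Agilent 4×180K protein-binding microarrays. Arrays were incubated 1 h with ligand-free nuclear receptor dimers in PBS pH 7.4, 2% milk, 0.02% Triton X-100, 1 mM DTT, 0.2 mg/mL BSA and 0.4 mg/ml salmon testes DNA. Antibodies against each partner (one per run) detected binding, and scanned fluorescence was regression-normalized. Binding z-scores use the random background probes as reference.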

[2] = system: LXRa:RXRa (NR concentration 270 nM, RXRa partner concentration 90 nM)
Outline: as §1

[3] = system: LXRa homodimer (NR concentration 270 nM)
Outline: as §1

[4] = system: LXRb:RXRa (NR concentration 270 nM, RXRa partner concentration 90 nM)
Outline: as §1

[5] = system: LXRb homodimer (NR concentration 270 nM)
Outline: as §1

[6] = system: PPARa:RXRa (NR concentration 270 nM, RXRa partner concentration 90 nM)
Outline: as §1

[7] = system: PPARg:RXRa (NR concentration 180 nM, RXRa partner concentration 90 nM)
Outline: as §1

[8] = system: PPARg:RXRa 270nM:90nM, anti-RXR (NR concentration 270 nM, RXRa partner concentration 90 nM)
Outline: as §1

[9] = system: PPARg:RXRa 30nM:10nM, anti-RXR (NR concentration 30 nM, RXRa partner concentration 10 nM)
Outline: as §1

[10] = system: PPARg:RXRa 90nM:30nM, anti-RXR (NR concentration 90 nM, RXRa partner concentration 30 nM)
Outline: as §1

[11] = system: PPARg:RXRa DBDmut IVT, anti-RXR (DBD mutation: RXRa K156A/R161A, NR concentration 270 nM, RXRa partner concentration 90 nM)
Outline: as §1

[12] = system: PPARg:RXRa IVT, anti-PPARg (NR concentration 270 nM, RXRa partner concentration 90 nM)
Outline: as §1

[13] = system: PPARg DBDmut:RXRa IVT, anti-PPARg (DBD mutation: PPARg1 K132A/R137A, NR concentration 270 nM, RXRa partner concentration 90 nM)
Outline: as §1

[14] = system: PPARg DBDmut IVT, anti-PPARg (DBD mutation: PPARg1 K132A/R137A, NR concentration 270 nM)
Outline: as §1

[15] = system: PPARg homodimer (NR concentration 180 nM)
Outline: as §1

[16] = system: PXR:RXRa (NR concentration 270 nM, RXRa partner concentration 90 nM)
Outline: as §1

[17] = system: PXR homodimer (NR concentration 270 nM)
Outline: as §1

[18] = system: RARa:RXR (NR concentration 270 nM, RXRa partner concentration 90 nM)
Outline: as §1

[19] = system: RARa homodimer (NR concentration 270 nM)
Outline: as §1

[20] = system: RARb:RXRa (NR concentration 270 nM, RXRa partner concentration 90 nM)
Outline: as §1

Sequence	PBM binding z-score [1]	PBM binding z-score [2]	PBM binding z-score [3]	PBM binding z-score [4]	PBM binding z-score [5]	PBM binding z-score [6]	PBM binding z-score [7]	PBM binding z-score [8]	PBM binding z-score [9]	PBM binding z-score [10]	PBM binding z-score [11]	PBM binding z-score [12]	PBM binding z-score [13]	PBM binding z-score [14]	PBM binding z-score [15]	PBM binding z-score [16]	PBM binding z-score [17]	PBM binding z-score [18]	PBM binding z-score [19]	PBM binding z-score [20]
ACTATTAGTTGAGACGAGGCCAACCGATAGGTTG	0.859	0.188	0.0694	-0.0266	0.238	0.13	0.24	-0.0513	-0.341	-0.176	-0.553	0.338	-0.0845	1.03	0.634	0.673	0.177	0.671	0.555	0.81
CGTCCAAGGTCAATGCTAGGTCAATGAAAGCATT	6.8	5.82	3.63	4.64	1.53	5.09	4.43	4.97	1.54	3.64	2.82	4.3	0.467	0.337	5.41	5.09	1.55	5.61	1.61	5.25
GCTTGTAGATCAAGGTTAAGTAAGACTAAGCTAA	0.31	0.866	-0.213	0.847	-0.28	1.8	1.15	2.27	0.377	1.78	1.5	1.73	-0.282	0.512	-0.0519	0.746	-0.237	0.964	-0.148	0.875
CTACCAAGGTGAACAATGTCGTTGATTACTATTC	0.559	0.263	0.0434	0.937	0.00375	1.37	0.621	0.75	0.226	0.326	2.67	2.51	0.151	0.164	0.475	0.327	-0.0411	0.755	0.471	1.67
GTTTACGGGTCAAAGGTTATAGCATGAATAGAAT	6.92	5.94	0.633	6	0.401	6.92	11.3	9.13	9.06	10.1	4.49	6.3	1.34	0.914	2.36	6.4	0.568	8.19	0.857	4.66
CGTCAAAGTTCAGCTAAGGTAACGTAAAGCACGC	4.58	4.17	1.68	2.31	0.319	3.68	3.16	3.94	1.03	2.96	0.23	1.25	0.517	-0.309	1.44	4	1.56	3.29	1.13	4.65
ACTTACGGGTCAACGAGGTTATAGCGCGCGTATA	6.93	5.04	0.711	4.5	0.647	5.73	5.68	5.59	2.17	4.49	3.58	4.21	0.78	1.28	2.15	5.22	3.53	5.29	0.581	4.29
CGAACGAGGGGATGAGTTGATAGCAAATGCCGAT	0.0387	-0.222	-0.351	-0.0303	-0.345	-0.335	0.733	0.0328	-0.38	-0.23	0.602	0.068	0.241	0.151	0.0087	-0.392	0.00406	-0.399	0.243	-0.301
CGTGCAAGGTCAAAGGTCAGTGAAGAGATGACGG	8.16	6.9	3.14	6.7	1.86	7.4	10.9	9.02	7.56	9.38	4.05	5.94	1.68	0.658	4.64	7.09	1.48	8.94	1.9	5.91
CCAGACAGGTGAAAGGGAACTCAGTCTGGTACGC	-0.208	-0.0389	-0.366	-0.0234	-0.681	1.63	2.51	3.24	1.06	2.69	1.08	1.02	0.273	-0.448	0.717	-0.0959	-0.23	0.13	0.262	0.537
AGAACGAGGGCAATGAGTTGATAGGACGGGTGGC	0.234	0.0995	-0.497	-0.197	-0.468	1.05	1.48	0.681	0.137	0.397	3.48	2.09	0.826	0.0416	-0.0695	1.12	5.45	0.114	-0.321	2
GCGACTGGGGCAAAGCAGGTTACGATAAGGTTGG	0.296	-0.117	-0.718	0.363	-0.982	1.47	1.32	1.43	-0.188	0.405	4.13	3.73	-0.523	-0.59	0.215	0.285	-0.433	0.352	-0.129	0.879
GCTGCTAGGTCAACTGATGTTCAGCTAAAGCTCG	4.01	2.78	0.062	1.95	0.048	3.71	2.89	3.07	0.613	1.86	4.93	4.11	-0.364	-1.06	1.1	1.64	-0.723	2.27	-0.512	4.32
